# The list is not random: actives were taken first. Their share in the collection is about 1.2%.
# PrP 5UTR inh: inhibition of PrP 5' UTR reporter expression; cell-based PrP 5' UTR mRNA reporter, plate reader; inhibition, % (concentration not given with the values); 340,000 compounds, 0.35% hits; AID 488862; in the data active = inhibition above about 52%; note: 0 = median of the neutral control wells
# PriA SSB inh: inhibitors of Klebsiella pneumoniae PriA binding to SSB C-terminal tail; AlphaScreen SSBct-PriA binding, biotinylated peptide; inhibition, % at 33 µM; 430,000 compounds, 0.6% hits; in the data active = inhibition mostly above about 37%, no sharp cut-off; inactive = mostly below about 20%;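 note: plate controls were negative control peptide for no effect and reference peptide for full effect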
# BJeLR lethal: BJeLR cell viability loss; BJeLR (HRASV12) viability, CellTiter-Glo ATP luminescence, 48 h; inhibition, % (test concentration not listed); 300,000 compounds, 0.17% hits; AID 1554; in the data active = inhibition above about 50%
# PrPC surface inh: inhibitors of human cell surface prion protein PrPC; P04156; TR-FRET read-out; inhibition, % at 13.8 µM; 370,000 compounds, 0.43% hits; AID 720596; in the data active = inhibition above about 24%; note: 0% = median of the test wells and 100% = reference compound wells
# SARS 3CLpro inh: SARS-CoV 3CLpro protease inhibition | P0C6X7 | recombinant SARS-CoV 3CLpro, quenched FRET peptide cleavage | inhibition, % at 6 µM | 290,000 compounds, 0.14% hits | AID 1706; in the data active = inhibition above about 12%
# Starred values were filed as active, the others as inactive; i = inactive; . = no result given; + = active, no number; ! = repeats disagree.
SMILES,PrP 5UTR inh,PriA SSB inh,BJeLR lethal,PrPC surface inh,SARS 3CLpro inh
CC(NC(=O)CNC(=O)c1cccc(Cl)c1)c1ccccc1 (stereo not given),-7,66*,0,-5,2
Nc1nc(-c2csc(N)n2)cs1,.,46*,.,.,.
O=C(CN1C(=O)S/C(=C\c2cccs2)C1=O)Nc1ccc(C(=O)O)c(O)c1,-132,9,-1,-7,14*
O=C(Cn1cccn1)N1CCC(Cc2n[nH]c(=O)n2-c2ccccc2F)CC1,.,-12,.,.,.
O=C(c1ccc(S(=O)(=O)NC2CC2)o1)N1CCCC1,.,-32,.,.,.
COc1ccc(CN2Cc3cnnn3-c3ccccc3C2C#N)cc1 (stereo not given),-5,-1,.,2,.
CC(C)(O)C(O)COc1c2ccoc2cc2oc(=O)ccc12 (stereo not given),-13,40*,0,6,-1
CC1(S(=O)(=O)O)CC(=O)c2ccccc2C1=O (stereo not given),-17,83*,-6,6,0
O=C(CS(=O)(=O)c1ccc(Cl)cc1)Nc1cccc(-c2nc3ccccc3[nH]2)c1,.,0,.,.,.
COc1cccc(-c2nc(CS(=O)CC(=O)NC(C)CCc3ccccc3)c(C)o2)c1 (stereo not given),-4,-12,1,-1,-2
Cc1ccc(C(=O)N(Cc2ccco2)c2c(N)n(Cc3ccccc3)c(=O)[nH]c2=O)cc1,.,.,.,9,.
O=C(Nc1cnc(N2CCCC2)nc1)c1ccccn1,.,-17,.,.,.
Fc1ccc(-n2nnc(-c3cccnc3)n2)cc1,-45,-3,-5,5,-5
O=C(Nc1nc(-c2ccccn2)cs1)c1ccno1,.,125*,.,.,.
CCCCCn1c(NS(=O)(=O)c2ccccc2)c(C(=O)OCC)c2nc3ccccc3nc21,.,70*,.,.,.
Cc1noc(Cc2ccccc2NC(=O)Cn2ccc3ccccc32)n1,.,3,.,.,.
Cc1ccc(C)c(NC(=O)CSc2n[nH]c(-c3ccccn3)n2)c1,-13,80*,-2,6,-5
CNC[C@@H](CC1CCCCC1)NC[C@H](CC(C)C)NCCc1cccc(C(F)(F)F)c1,13,7,54*,-11,6
COc1cc2ccccc2cc1C(=O)Nc1ccc(Cc2ccc(NC(=O)c3cc4ccccc4cc3OC)cc2)cc1,.,-6,.,.,.
CCN(CC)c1ccc(N)cc1,3,65*,.,.,.
O=C(Nc1nc(-c2ccccn2)cs1)c1ccc(I)cc1,.,39,.,.,.
Cc1ccc2c(CC(=O)NCCc3ccc(S(N)(=O)=O)cc3)cc(=O)oc2c1,.,3,.,.,.
CC(Oc1ccc(F)cc1)C(=O)Nc1nc(-c2ccccn2)cs1 (stereo not given),28,57*,25,20,.
COc1ccc(C=NNc2nc(-c3ccc(Cl)cc3)cc(C(F)(F)F)n2)cc1OC,.,8,.,.,.
O=C(NCc1ccco1)c1n[nH]nc1Nc1cccc(F)c1,.,-3,.,.,.
SMILES,PrP 5UTR inh,PriA SSB inh,BJeLR lethal,PrPC surface inh,SARS 3CLpro inh
CCCN1CCCc2cc(CCNS(=O)(=O)c3ccc(NC(C)=O)cc3C)ccc21,.,70*,.,.,.
CC(=NNc1ccnc2cc(Cl)ccc12)c1ccc(N)cc1,.,71*,.,.,.
CC(=NNC(=O)C(=O)Nc1cc(Cl)ccc1Cl)c1ccncc1,.,-9,.,.,.
Cc1cccc(NS(=O)(=O)c2ccc(NC(=O)CN(c3cc([N+](=O)[O-])ccc3C)S(C)(=O)=O)cc2)c1,9,-3,69*,8,5
Cc1occc1C(=O)N/N=C/c1ccc2c(c1)OCO2,-89,i,64*,5,-1
O=C(c1ccc(-n2cccc2)cc1)N1CCS[C@H](c2ccccc2)CC1,.,35*,.,.,.
NCc1ccnc(-c2ccccn2)n1,.,126*,.,.,.
Cc1cccc(-n2ccnc2SCC(=O)Nc2ccc3c(c2)OCCO3)c1C,.,49*,.,.,.
C[C@](O)(CNS(=O)(=O)c1cccc(F)c1)c1ccc(-c2ccccc2)cc1,.,-7,.,.,.
Cc1ccc(-c2cc(CC(=O)N3CCC(C(N)=O)CC3)no2)cc1,.,-3,.,.,.
c1ccc(-c2n[nH]c(-c3ccccn3)n2)cc1,-26,42*,0,5,-7
COCCCNC(=O)NC1(C(F)(F)F)Oc2ccc(C(C)(C)C)cc2O1 (stereo not given),.,1,.,.,.
CN1CCN(NC(=O)c2ccc(-n3cncn3)nn2)CC1,.,-16,.,.,.
CCCCN1CCc2c(c3ccccc3n2Cc2ccccc2)C1,6,-12,8,-1,-2
CCOC(=O)C1CCN(S(=O)(=O)c2c(Cl)ccc3nonc23)CC1,-35,.,60*,-22,3
CO[C@@H](CNC(=O)CCc1ccccc1Br)c1ccccc1C,.,-13,.,.,.
CC(=O)c1ccc(NC(=O)CSc2nc(C3CC3)nc3ccccc23)cc1,15,-12,0,0,1
COc1ccc(S(=O)(=O)n2ccc(-c3cnc(-c4ccccc4)s3)n2)cc1,-36,-20,-11,-89,2
Cc1cc(C(F)(F)F)nc(CCNC(=O)Nc2ccc3c(c2)OCO3)n1,.,44*,.,.,.
COc1cccc(N2CCN(C(=O)c3ccc(CS(=O)c4ccc(C)cc4)o3)CC2)c1 (stereo not given),15,6,52*,15,-5
CC(C)C(=O)N1CCCc2cc(NC(=O)Nc3cccs3)ccc21,.,3,.,.,.
Cc1cc(C(=O)Nc2nnc(-c3cc(Cl)sc3Cl)o2)c(C)o1,.,-8,.,.,.
N#C/C(=C\c1cccs1)C(=O)c1ccccc1Cl,.,-11,63*,10,10
CCCCCc1cc(=O)oc2c(C(CCN3CCCC(C)C3)c3ccc4c(c3)OCO4)c(OC)cc(OC)c12 (stereo not given),-3,31,28,-8,.
COc1ccc(-c2nc(C#N)c(N3CCCN(C)CC3)o2)cc1,.,69*,.,.,.
SMILES,PrP 5UTR inh,PriA SSB inh,BJeLR lethal,PrPC surface inh,SARS 3CLpro inh
CC1=C(SCc2ccccc2)C(=O)c2ccccc2C1=O,-34,4,.,-9,.
O=C(Cn1c(=O)oc2ccccc21)NCCn1ccnc1-c1ncccn1,.,99*,.,.,.
Nc1ccnc(-c2ccccn2)n1,.,151*,.,.,.
CCCCCCCCCCCCCCCCCC(=O)N/N=C/c1ccc(Sc2cccc3cccnc23)o1,.,+,.,.,.
Cc1[nH]n(-c2ccccc2)c(=O)c1C=NNC(=O)C(C)C,.,33,.,.,.
COc1ccc(N2CCN(C(=O)c3ccc(Cn4nc(C)c([N+](=O)[O-])c4C)o3)CC2)cc1,10,48*,5,-1,0
COc1ccc2c(c1[N+](=O)[O-])CCCC2=NOC(=O)c1ccccc1SC,.,12,.,.,.
CCOC(=O)c1nn(-c2ccc(C)cc2)c(=O)cc1N1CCN(C(=O)OCC)CC1,.,-27,.,.,.
C=CC(=O)Nc1cccc(N(C)c2ccnc(Nc3ccc(N4CCN(C)CC4)cc3)n2)c1,29,57*,.,.,.
CCOC(=O)CC(C)=NNc1ccc([N+](=O)[O-])cc1[N+](=O)[O-],.,47*,.,.,.
Cc1nnsc1C(=O)NCCCn1ccnc1-c1ccccc1,.,1,.,.,.
Cn1nc([N+](=O)[O-])nc1Sc1cccc2cccnc12,-19,78*,2,-14,7
CCCN1CCCc2cc(CCNC(=O)c3c(OC)cccc3OC)ccc21,.,80*,.,.,.
